# Test results as given in PubChem BioAssay (NCATS).
# Inconclusive results are not listed. Entries that show only a call come without a potency. The source made the active and inactive calls. Calls follow the shape of the dose curve; as a rule, active = well fitted inhibition curve with a large enough effect; inconclusive = small, poorly fitted or top-dose-only effect; inactive = no such curve, though single readings can be large or run the other way.
# What was measured:
# [1] = system: Zika virus NS2B-NS3 protease (unlinked complex); test: Primary screen GU Rhodamine qHTS for Zika virus inhibitors: Unlinked NS2B-NS3 protease assay (AID 1347159); details: Recombinant ZIKV NS2B-NS3 protease, Rhodamine110 substrate fluorescence; series mostly up to 107 µM; also: nearly all actives have a fitted effect of over 60% in size
# Summary of the method: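 Compounds, tested up to 114 microM, were incubated for 15 minutes with 25 nM unlinked NS2B-NS3 protease at pH 8.0. Cleavage of 1.5 microM Rhodamine110 substrate was then followed by fluorescence for 15 minutes.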
# [2] = system: Zika virus NS2B-NS3 protease (linked construct); test: Primary screen NINDS Rhodamine qHTS for Zika virus inhibitors (AID 1347160); details: purified NS2B-NS3 protease, Rhodamine110 substrate fluorescence; series mostly up to 57.1 µM; also: nearly all actives have a fitted effect of over 55% in size
# Summary of the method: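 Percent inhibition, normalized to uninhibited and enzyme-free controls, is fitted to a 4-parameter Hill equation. Fluorescence change comes from a 15-min cleavage of 1.5 microM bis-peptide Rhodamine110 substrate by 25 nM linked NS2B-NS3 at room temperature.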
Compound,Potency [1],Potency [2]
CC(C)(C)NCC(O)COc1cccc2c1CCCC2=O (stereo unspecified),inactive,inactive
COCCCNCC1COc2ccccc2O1 (stereo unspecified),inactive,inactive
C=C1C2(CCC(=O)OC2(C)C)CC(OC(=O)/C(C)=C/C)C2(C)C13OC14C(=O)OC(C)(C(=O)C12C(=O)OC4C)C3OC(C)=O (stereo unspecified),inactive,inactive
